Compound activity from PubChem BioAssay.
Compounds with a hit are over-represented: about 21% of the library has one in this group of screens.
TDP1 cell CPT: DT40-hTDP1 cell growth loss with CPT | chicken DT40 Tdp1-/-;hTDP1 cells + 20 nM CPT, ATP luminescence, 48 h | Potency, µM (highest dose often 46.2 µM), for inactives: at the highest dose activity change, negative = growth inhibition, hits mostly inhibitors | hit rate 12% among 420,000; also: potency is read from the fitted curve at half-maximal effect; nearly all actives have a fitted effect of over 55% in size
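Chicken DT40 Tdp1-/- cells complemented with human TDP1, 400 cells/well, exposed to compounds plus 20 nM camptothecin for at least 48 h at 37 C; viability read as ATP content by CellTiter-Glo luminescence.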
IL-1B inflam inh: inflammasome signaling inhibition, IL-1 beta readout. THP-1 LPS/ATP IL-1B secretion, AlphaLISA, 16 h; active compounds read low. hit rate 4.7% among 360,000. activity change, % at 57.5 µM; in the data active = activity change below about -50%; inconclusive = mostly about -30% to -49%
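THP-1 cells pretreated 1 hr with compounds (up to 57.5 uM final), then stimulated with LPS (250 ng/mL final) plus ATP (1.25 mM final); secreted IL-1B measured by AlphaLISA after 16 hr, decreased signal indicating inhibition.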
VP16 counter: Gal4-VP16 reporter inhibition counter-screen. Drosophila S2 Gal4-VP16 UAS-luciferase, luminescence, 20 h. AID 2546. hit rate 3.5% among 310,000. Potency, µM (doses to about 53.6 µM), for inactives: at the top dose activity, negative = inhibition, actives largely listed as inhibitors;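 also: Gal4-VP16 expression switched on by copper sulfate through the metallothionein promoter; potency is read from the fitted curve at half-maximal effect; nearly all actives have a fitted effect of over 50% in size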
RORgamma inh: inhibitors of mouse ROR gamma transcriptional activity; P51450; Drosophila S2 Gal4-RORgamma UAS-luciferase reporter, 20 h; Potency, µM (highest dose often 53.6 µM), for inactives: top-dose activity change, negative = inhibition, hits mostly inhibitors; hit rate 5.4% among 310,000; also: potency is read from the fitted curve at half-maximal effect; nearly all actives have a fitted effect of over 60% in size
Target sequence (P51450 whole entry, looked up, the tested form may be a part): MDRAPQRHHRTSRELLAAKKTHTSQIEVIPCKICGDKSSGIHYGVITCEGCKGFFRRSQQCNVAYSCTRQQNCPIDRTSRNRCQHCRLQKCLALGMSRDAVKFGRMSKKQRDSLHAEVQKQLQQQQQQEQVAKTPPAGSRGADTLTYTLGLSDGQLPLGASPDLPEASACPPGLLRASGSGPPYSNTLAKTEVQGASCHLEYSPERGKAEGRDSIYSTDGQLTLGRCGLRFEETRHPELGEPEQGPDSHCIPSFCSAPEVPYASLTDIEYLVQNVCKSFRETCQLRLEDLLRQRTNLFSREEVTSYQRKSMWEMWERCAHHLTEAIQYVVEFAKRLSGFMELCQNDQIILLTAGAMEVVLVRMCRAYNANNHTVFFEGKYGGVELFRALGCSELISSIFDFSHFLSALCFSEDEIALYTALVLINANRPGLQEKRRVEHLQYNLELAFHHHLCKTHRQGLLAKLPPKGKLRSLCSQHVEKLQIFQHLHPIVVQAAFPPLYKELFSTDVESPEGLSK
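Read-out: Photinus luciferase luminescence; inhibitors lower reporter signal. Insect Schneider cells with Gal4-ROR gamma fusion under metallothionein promoter, UAS reporter; 700 uM final copper sulfate induction, 20 hr, ambient temperature.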
DT40 TDP1 no CPT: qHTS for Inhibitors of human tyrosyl-DNA phosphodiesterase 1 (TDP1): qHTS in cells in absence of CPT; Potency, µM (titrated, usually from 46.2 µM), for the others: at the highest dose activity change, negative = growth inhibition, most hits filed as inhibitors; hit rate 15% among 420,000; AID 686978, 2013; DT40 Tdp1-/- hTDP1 cells, no CPT, ATP luminescence, 48 h; also: potency is read from the fitted curve at half-maximal effect; nearly all actives have a fitted effect of over 55% in size
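Cells were dispensed at 400 per well, compounds added by pin tool, plates incubated ≥48 hr at 37 °C, then CellTiter-Glo added for 30 min at room temperature before luminescence reading. Line: DT40 Tdp1-/- complemented with hTDP1; camptothecin omitted.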
ELG1 DNA repair: blocks ELG1-dependent DNA repair in HEK293T cells; HEK293T ELG1-luciferase reporter, luminescence, 16 h; DNA damage induced by 5-fluorouridine; Potency, µM (series often up to 46.1 µM), for the others: top-dose activity change, negative = inhibition, actives largely listed as inhibitors; hit rate 2.3% among 330,000; AID 504467; also: potency is read from the fitted curve at half-maximal effect; nearly all actives have a fitted effect of over 55% in size
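In this reporter screen, reduction of luminescence relative to DMSO vehicle indicated activity. Compounds and 5-fluorouridine were added together to 2,000 cells per well, incubated for 16 hr at 37 °C, then developed with ONE-Glo.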
Numbers without * were called inactive; ? = inconclusive; / = not tested or not shown; [ ] = another dose, or the depositor's remark. Unless noted, calls follow the shape of the dose curve; as a rule, active = well fitted curve in the direction sought with a large enough effect; inconclusive = small, poorly fitted or top-dose-only effect, or another doubt; inactive = no such curve, though single readings can be large; an effect the other way counts as inactive or inconclusive. % is scaled to controls: 0 for no effect and ±100 for the full control effect.

SMILES | TDP1 cell CPT | IL-1B inflam inh | VP16 counter | RORgamma inh | DT40 TDP1 no CPT | ELG1 DNA repair
O=P1(Oc2ccccc2)CC=CC(COCc2ccccc2)O1 (stereo unspecified) | / | / | 0% | 27% | / | /
NC(=O)c1ncn([C@@H]2O[C@H](CO)[C@@H](O)[C@H]2O)n1 | 1.5µM* | -10 | -8% | -26% | 1µM* | 0%
COc1ccccc1-n1c(-c2ccoc2)nc2ccccc2c1=O | 12µM* | 5 | 0% | 22% | 18µM* | -5%
CCCOP(=O)(OCCC)C(Nc1cccc(C(F)(F)F)c1)c1ccc(C)cc1 (stereo unspecified) | ? | -2 | ? | -20% | 23µM* | -25%
Cc1cccc(-n2c(/C=C/c3c[nH]c4ccccc34)nc3ccccc3c2=O)c1 | 2.6µM* | / | / | / | 2.6µM* | /
O=C(Oc1ccccc1)N1CCC[C@@]2(CCN(Cc3cc(C(F)(F)F)cc(C(F)(F)F)c3)C2)C1 | ? | / | 1% | 20% | ? | /
Cc1ccsc1C(=O)C1CCCN(Cc2cc3ccccc3o2)C1 (stereo unspecified) | ? | 11 | -4% | 11% | ? | 5%
C[C@@H]1OC(OC2C(OC3CC[C@@]4(C)C5CC=C6C7CC(C)(C)CC[C@@]7(C(=O)O)CCC6(C)C5(C)CCC4[C@]3(C)CO)OCC(O)C2O)C(O)C(O)C1O (stereo partly specified) | ? | / | -28% | -34% | 16µM* | /
C[C@@H]1Cc2c(Cl)cc(C(=O)N[C@@H](Cc3ccccc3)C(=O)O)c(O)c2C(=O)O1 | / | / | 22µM* | ? | / | /
O=C1NC(=O)C(=Cc2ccc3ccccc3c2)C(=O)N1 | 7% | ? | 6% | -14% | -2% | 5%
CC1OC(C)OC(C)O1 (stereo unspecified) | 15% | / | -15% | 37% | -24% | /
FC(Cl)(Cl)Cl | / | / | -2% | 7% | / | /
CN(C)c1ccc([N+](=O)[O-])c([N+](=O)[O-])c1 | ? | -59* | / | / | ? | /
COC(=O)C1=C(c2cc3ccccc3s2)C[C@@H]2CC[C@H]1N2C(=O)N1CCCC1 | 4.6µM* | 0 | / | / | / | /
O=C(NN=Cc1ccc(N(CCCl)CCCl)cc1)C(=O)c1c[nH]c2ccccc12 | 21µM* | -9 | / | / | 15µM* | /
N#Cc1cc2c(nc1SCC(=O)Nc1ccc(Cl)c(C(F)(F)F)c1)C1CCN2CC1 | 21µM* | / | / | / | 12µM* | /
c1ccc(CCN2CCCCC2)cc1 | 2% | / | / | / | -2% | /
O=c1[nH]c(=O)n(Cc2ccccc2Cl)c(O)c1/C=C1/C=CC=N1 | 5.8µM* | 22 | -6% | 49% | 5.8µM* | -13%
Cc1ccc(S(=O)(=O)N2CCC(=O)N(CCOC(=O)Nc3cccc(Cl)c3)CC2)cc1 | 12µM* | -12 | 5% | ? | 21µM* | -24%
Cc1ccsc1C(=O)C1CCCN(Cc2cnc(N3CCCC3)s2)C1 (stereo unspecified) | 12µM* | 9 | -7% | 1% | 18µM* | -14%
C[C@@H]1O[C@@H](O[C@@H]2C=C3CCC4C(CC[C@]5(C)[C@@H](c6ccc(=O)oc6)CC[C@]45O)[C@@]3(C)CC2)[C@H](O)[C@H](O)[C@H]1O (stereo partly specified) | 0.058µM* | -52* | / | / | 0.015µM* | ?
CCOc1ccc(-c2nc(CSCC(=O)NCCc3ccc(OCC)c(OCC)c3)c(C)o2)cc1 | 15µM* | / | / | / | 16µM* | /
COc1ccc(OCC(=O)N2CCN(Cc3ccc4c(c3)OCO4)CC2)cc1 | -27% | -10 | -12% | 20% | 12% | -13%
C[C@@]12CC[C@H]3[C@@H](CC[C@@H]4C[C@H]5S[C@H]5C[C@]43C)[C@H]1CC[C@H]2O | / | / | -11%[17 µM] | 0%[2.98 µM] | / | /
CCOCCCn1c(N)c(C(=O)Nc2sc3c(c2C(=O)OC)CCCC3)c2nc3ccccc3nc21 | 21µM* | 5 | 11µM* | ? | 21µM* | ?
O=C(OCCN1CCCCC1)C(O)(c1ccccc1)c1ccccc1 | 7% | / | -8% | -4% | -1% | /
